Compounds without any hit were thinned out: in the full panel of roughly 83,000, 20% have a hit.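 Cell lines were cultured in 96-well plates, exposed to a single compound concentration, and assessed for percent growth 48 hours later.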 Unmarked numbers belong to inactive results. Activity calls are given as the source filed them. Rule for the calls: active = growth percent below 10; inactive = the rest.

The test system of the assay is HL-60(TB) leukemia. The assay can be described thus: NCI-60 one-dose screen, 48 h (100 = growth as untreated, 0 = no growth, -100 = all killed). Particulars: 10 µM unless noted.
For the molecule `CC(Br)c1nc2ccccc2cc1C(N)=O` (stereo not drawn), the growth was 104%.

Take `Cc1cc(C)c(O)c(C(=O)CC(Br)C(=O)O)c1` (stereo not drawn): the growth was 79.8%.

Take `O=C(CCCC(=O)Nc1ccc(Cn2nnc3cc(Cl)c(Cl)cc32)cc1)Nc1ccc(CN2N=NC3C=C(Cl)C(Cl)=CC32)cc1` (stereo not drawn): the growth was 89.7%.

As to `CN(C)c1ccc2cc3c(cc2c1)Oc1ccccc1N3.[Cl][Zn][Cl]`, the growth is -10.4% (active).

On to `O=C(/C=C/c1ccc(C(F)(F)F)cc1)Nc1ccc(C=C2c3ccccc3C(=O)c3ccccc32)cc1`, for which the growth is 11.2%.

As to `O=C1Nc2ccccc2/C1=C/c1cn(CC(O)Cn2cc(/C=C3\C(=O)Nc4ccccc43)c3ccccc32)c2ccccc12` (stereo not drawn), the growth was -10.2% (active).

For `C#C[C@]1(O)CC[C@H]2[C@@H]3CC=C4c5sc(-c6ccccc6)nc5CC[C@]4(C)[C@H]3CC[C@@]21C`, the growth was 74.2%.

For the molecule `C/C(=N\Nc1ccc(Cl)cn1)c1ccccn1`, the growth was -27.4% (active).

As to `COc1cccc(OC)c1C(=O)N[C@@H]1C(=O)N2[C@@H]1SC(C)(C)[C@@H]2C(=O)O`, the growth is 94.3%.

For `OC(c1ccc(F)c(C(F)(F)F)c1)c1cnccc1NC1CCCCC1` (stereo not drawn), the growth is 30.9%.

For `COc1ccc(-c2ccc(-c3ccc(C(=N)N)s3)s2)cc1Cl`, the growth is -41.8% (active).

For `O=C(O)CNC(=O)CN1C(=O)c2ccccc2C1=O`, the growth was 90.7%.

On to `O=C1CCC(N2C(=O)c3cccc(NCCCC4CCN(CCNC(=O)c5cc6c(o5)C(=O)c5ccccc5C6=O)CC4)c3C2=O)C(=O)N1` (stereo not drawn), for which the growth was 6.69% (active).

Regarding `COc1ccc(/C=C2\COc3ccc(O)c(O)c3C2=O)cc1OC`, the growth is -28.7% (active).

As to `Nc1cc(O)cc(O)c1`, the growth is 98.6%.

Turning to `O=C(CN1CCN(c2cc3c(cc2F)c(=O)c(C(=O)O)cn3C2CC2)CC1)Nc1ccc(C(=O)/C=C/c2ccccc2)cc1`, the growth was 40.9%.

With `COc1ccc(NC(=O)CSc2nc3ccccc3c(=O)n2-c2ccccc2C(F)(F)F)c(OC)c1OC`, the growth was 103%.

Turning to `CC(=O)c1ccc(NCn2nc(-c3ccc(Cl)cc3)oc2=S)cc1`, the growth was 88.9%.

On to `Cc1nc(Nc2ccc(N)cc2)c2ccccc2n1`, for which the growth was 62%.

For `CCN1C(=O)N(CC)C2C1NN=c1s/c(=C3\C(=O)N(CC(C)C)c4ccccc43)c(=O)n12` (stereo not drawn), the growth was -43.8% (active).

With `O=C(Nc1cccc(C(F)(F)F)c1)Oc1ccc(Cl)c2cccnc12`, the growth was -10.6% (active).

On to `COc1cc(OC)cc(N2C(=O)N(Cc3ccc(C(C)(C)C)cc3)c3ccccc3S2(=O)=O)c1`, for which the growth is 67.9%.

In the case of `CC/C(=C(/c1ccc(Cl)cc1)c1ccc(OCCN2CCCC2)cc1)c1ccccc1`, the growth is 17.4%.
